{"source": "PubChem BioAssay (Tox21)", "note": "Inconclusive results are not listed. Entries that show only a call come without a potency. A number with no mark means an inactive call. Calls of active or inactive are those of the source. The call rests on the fitted dose curve; in most records, active means well fitted cell-killing curve with a large enough effect in the repeat runs; inconclusive means weak or mixed curves, or effect the other way; inactive means flat fitted curve, though single readings scatter. Potency means the concentration at half of the fitted maximal effect.", "data": [{"experiment": "qHTS RealTime-Glo MT Cell Viability Assay in HEK293 cells - 32 hour (AID 1224868); further: nearly all actives have a fitted effect of over 50% in size; on activity change, negative = cytotoxic: top concentration of the series differs between compounds", "details": "RealTime-Glo luminescence; series mostly up to 76.8 µM", "method_in_brief": "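Reads taken at 0, 8, 16, 24, 32 and 40 h from the same wells. HEK293 cells (600/well) carried RealTime-Glo reagents from seeding, with compound added after a 5 h settle at 37 C.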", "values": [{"smiles": "O=C1c2ccccc2C(=O)C1c1ccc2cc(S(=O)(=O)O)cc(S(=O)(=O)O)c2n1", "Potency": "inactive"}, {"smiles": "CCCCCCCCCCCCN1CCOCC1", "Potency": "inactive"}, {"smiles": "CC(=O)c1ccc(Cl)c(Cl)c1Cl", "Potency": "inactive"}, {"smiles": "CC(C(=O)O)c1ccc(/C=C2\\CCCCC2=O)cc1", "note": "(stereo not given)", "Potency": "inactive"}, {"smiles": "COC=O", "activity change, negative = cytotoxic": "18.9% [at 6.97 µM]"}, {"smiles": "Cc1c(N=C=O)cccc1N=C=O", "Potency": "inactive"}, {"smiles": "CC(=O)c1cccnc1", "Potency": "inactive"}, {"smiles": "O=[N+]([O-])c1ccc(Cl)cc1Cl", "Potency": "inactive"}, {"smiles": "CCCCCCCCNC", "Potency": "inactive"}, {"smiles": "C=C(C)C(=O)OCCCCCCCCCCOC(=O)C(=C)C", "Potency": "inactive"}, {"smiles": "Cc1cc(C)c(C)c(O)c1", "Potency": "inactive"}, {"smiles": "CCC(=O)O[C@]1(C(=O)COC)[C@@H](C)C[C@H]2[C@@H]3CCC4=CC(=O)C=C[C@]4(C)C3(F)[C@@H](O)C[C@@]21C", "note": "(stereo not given in full)", "Potency": "inactive"}, {"smiles": "CCN(CC)CC(=O)OCC(=O)[C@@]1(O)CC[C@H]2[C@@H]3CCC4=CC(=O)CC[C@]4(C)[C@H]3[C@@H](O)C[C@@]21C", "Potency": "inactive"}, {"smiles": "CC1=C(C)C(=O)C(CCCCC#CCCCC#CCO)=C(C)C1=O", "Potency": "0.674 µM (active)"}, {"smiles": "C=CC(=O)OCCCCCCCCCC", "Potency": "inactive"}, {"smiles": "O=C(NC1CCN(CCc2c[nH]c3ccccc23)CC1)c1ccccc1", "Potency": "7.56 µM (active)"}, {"smiles": "CCOc1ccccc1O", "Potency": "1.74 µM (active)"}, {"smiles": "CC1(C)CC(O)CC(C)(C)N1[O]", "Potency": "inactive"}, {"smiles": "Cc1nc2sccn2c(=O)c1CCN1CCC(=C(c2ccc(F)cc2)c2ccc(F)cc2)CC1", "Potency": "3.38 µM (active)"}, {"smiles": "CC(=O)S[C@H](C(=O)N[C@H]1Cc2ccccc2[C@H]2CCC[C@@H](C(=O)O)N2C1=O)C(C)C", "Potency": "inactive"}, {"smiles": "CCOC(OCC)OCC", "Potency": "inactive"}, {"smiles": "Cc1c(Cl)cccc1Nc1ccccc1C(=O)O", "Potency": "inactive"}, {"smiles": "COC(=O)c1cc(Cl)ccc1[N+](=O)[O-]", "Potency": "inactive"}, {"smiles": "O=C1OC(=O)C2CC=CCC12", "note": "(stereo not given)", "Potency": "inactive"}, {"smiles": "O=C1C=CCCC1", "Potency": "inactive"}, {"smiles": "O=C(O)CNc1ccccc1", "Potency": "inactive"}, {"smiles": "O=C(O)c1cccnc1Nc1cccc(C(F)(F)F)c1", "Potency": "inactive"}, {"smiles": "O=Cc1ccc([N+](=O)[O-])cc1", "Potency": "inactive"}, {"smiles": "O=C(O)c1cccc(C(=O)O)c1C(=O)O", "Potency": "inactive"}, {"smiles": "O=C(Nc1ccccc1)c1cc([N+](=O)[O-])ccc1Cl", "Potency": "inactive"}, {"smiles": "C/C=C1\\[C@H]2C=C(C)C[C@]1(N)c1ccc(=O)[nH]c1C2", "Potency": "inactive"}, {"smiles": "FC(F)(Cl)C(F)(Cl)Cl", "Potency": "inactive"}, {"smiles": "CC(CC(C#N)(c1ccccc1)C(C)C)N(C)C", "note": "(stereo not given)", "Potency": "inactive"}, {"smiles": "CO[C@@H]1COCC[C@@H]1N[C@@H]1CC[C@@](C(=O)N2CCc3ncc(C(F)(F)F)cc3C2)(C(C)C)C1", "Potency": "15.4 µM (active)"}, {"smiles": "CC[C@H](NC(C)C)[C@H](O)c1ccc(O)c2[nH]c(=O)ccc12", "Potency": "inactive"}]}]}
